Giardia FBPA inh-1 = inhibitors of Giardia lamblia fructose-1,6-bisphosphate aldolase. 290,000 compounds, 0.71% hits. purified Giardia FBPA. Potency, µM (series often up to 59.6 µM), for inactives: at the highest dose activity, negative = inhibition, usual class: inhibitors. A8B2U2; further: nearly all actives have a fitted effect of over 55% in size
Target sequence (A8B2U2 whole entry, looked up): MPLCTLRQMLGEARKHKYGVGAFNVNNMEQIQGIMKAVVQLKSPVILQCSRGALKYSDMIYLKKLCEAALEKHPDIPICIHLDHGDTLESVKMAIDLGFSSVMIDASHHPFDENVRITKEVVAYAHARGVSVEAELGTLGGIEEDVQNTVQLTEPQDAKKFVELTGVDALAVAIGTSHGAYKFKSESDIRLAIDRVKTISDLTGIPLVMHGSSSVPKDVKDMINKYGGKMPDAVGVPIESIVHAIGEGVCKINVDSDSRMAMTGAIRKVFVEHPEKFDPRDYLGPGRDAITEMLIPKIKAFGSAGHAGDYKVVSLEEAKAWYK
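Giardia FBPA (40 nM reagent) was preincubated 10 min at RT with compound (up to 57.5 uM final), then substrate plus GAPDH/TPI/NAD/arsenate coupling system with diaphorase/resazurin was added; resorufin fluorescence (525/598 nm) was read after 20 min.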
Cruzain Triton = blocks cruzain activity in presence of Triton detergent; Potency, µM, without a hit: max response, negative = inhibition, hits mostly inhibitors; purified cruzain, Z-FR-AMC fluorescence, 0.01% Triton; AID 1478; P25779; 200,000 compounds, 0.43% hits;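 further: plate controls were neutral wells for no effect and buffer without enzyme for full effect; nearly all actives have a fitted effect of over 40% in size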
Target sequence (P25779 123-467 limits assumed): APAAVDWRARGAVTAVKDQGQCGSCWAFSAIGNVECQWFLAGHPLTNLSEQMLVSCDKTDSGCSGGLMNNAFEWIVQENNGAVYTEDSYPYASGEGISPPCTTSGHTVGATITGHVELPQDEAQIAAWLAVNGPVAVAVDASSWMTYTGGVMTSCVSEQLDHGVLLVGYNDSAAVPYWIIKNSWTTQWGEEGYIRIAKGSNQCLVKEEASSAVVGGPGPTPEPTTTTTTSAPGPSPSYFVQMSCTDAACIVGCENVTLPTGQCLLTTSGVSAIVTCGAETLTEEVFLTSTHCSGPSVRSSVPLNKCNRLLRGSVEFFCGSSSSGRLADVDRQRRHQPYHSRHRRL
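Z-FR-AMC hydrolysis (2 uM substrate) by cruzain (1.5 nM) monitored kinetically at ex 360/em 450 nm after 15 min room-temperature compound exposure; 0.01% Triton X-100, pH 5.5, 5 mM DTT.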
Cruzain inh noDet = cruzain (T. cruzi) inhibition without detergent | P25779 | purified cruzain, Z-FR-AMC fluorescence, no detergent | Potency, µM, without a hit: max response, negative = inhibition, most hits filed as inhibitors | 200,000 compounds, 2.3% hits;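 further: plate controls were enzyme without inhibitor for no effect and buffer without enzyme for full effect; nearly all actives have a fitted effect of over 40% in size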
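Detergent-free condition (0.00005% Triton X-100) in acetate buffer pH 5.5 with DTT. 1.5 nM enzyme and compound were pre-mixed 15 min, then 2 uM Z-FR-AMC substrate added; reaction progress from fluorescence change between first and third reads (60 s).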
Giardia growth = blocks growth of Giardia lamblia trophozoites; shares compounds with Giardia FBPA inh-1; Giardia lamblia trophozoite growth inhibition; Potency, µM (series often up to 57.5 µM), for the others: at the top dose activity change, negative = inhibition, usual class: inhibitors; 1,500 compounds, 5% hits; AID 2785;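 further: trophozoites exposed to compound for 48 h at 37 °C; nearly all actives have a fitted effect of over 70% in size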
Mammal cell tox = counter-screen for Giardia aldolase inhibitors: mammalian cell toxicity; AID 2786; shares compounds with Giardia FBPA inh-1; 1,500 compounds, 4% hits; mammalian cell viability counter-screen, qHTS; Potency, µM (highest dose often 57.5 µM), inactives show top-dose viability change, negative = toxicity, hits mostly inhibitors;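 further: Chinese hamster ovary cells used as mammalian cytotoxicity surrogate; viability measured as cellular ATP by luminescence; compound exposure lasted 48 h before reading; nearly all actives have a fitted effect of over 60% in size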
Giardia FBPA inh-2 = confirmation of Giardia fructose-bisphosphate aldolase inhibitors | shares compounds with Giardia FBPA inh-1 | purified Giardia aldolase enzyme activity, qHTS | Potency, µM (top dose mostly 57.5 µM), inactives show top-dose activity change, negative = inhibition, usual class: inhibitors | 1,500 compounds, 5% hits | AID 2787; further: nearly all actives have a fitted effect of over 45% in size
Rabbit FBPA inh = selectivity test for Giardia aldolase inhibitors: rabbit aldolase; shares compounds with Giardia FBPA inh-1; Rabbit muscle FBPA enzyme inhibition, selectivity counter-screen; Potency, µM (series often up to 57.5 µM), for inactives: at the top dose activity, negative = inhibition, most hits filed as inhibitors; 1,500 compounds, 4% hits; AID 2794; further: nearly all actives have a fitted effect of over 60% in size
GAPDH counter = counter-screen for Giardia aldolase inhibitors: GAPDH coupling enzyme. Potency, µM (highest dose often 57.5 µM), inactives show at the highest dose activity change, negative = inhibition, most hits filed as inhibitors. 1,500 compounds, 6% hits. shares compounds with Giardia FBPA inh-1. GAPDH coupling enzyme counterscreen, biochemical, qHTS; further: nearly all actives have a fitted effect of over 55% in size
Starred values were filed as active, the others as inactive; ? = inconclusive; . = no result given; [ ] = dose if it differs, or a comment. The entries come from a sample that favours hits as a whole. The call rests on the fitted dose curve; in most records, active means well fitted curve in the direction sought with a large enough effect; inconclusive means small, poorly fitted or top-dose-only effect, or another doubt; inactive means no such curve, though single readings can be large; an effect the other way counts as inactive or inconclusive. Unless noted, on the % scale 0 is the no-effect control and ±100 the full control effect; potency means the concentration at half of the fitted maximal effect.

SMILES | Giardia FBPA inh-1 | Cruzain Triton | Cruzain inh noDet | Giardia growth | Mammal cell tox | Giardia FBPA inh-2 | Rabbit FBPA inh | GAPDH counter
S=c1nc[nH]c2c1ncn2C1CCCO1 (stereo not drawn) | 2.5µM* | . | . | 17%[38.3 µM] | 32µM* | -4% | -5% | -5%
COc1ccc(/C=C/C(=O)Nc2ccc(OC)cc2[N+](=O)[O-])cc1 | 2% | -2% | -7% | . | . | . | . | .
CCOC(=O)N/N=C\c1ccc(-c2cc(Cl)ccc2Cl)o1 | -3% | . | . | . | . | . | . | .
c1ccc2nc3ccccc3nc2c1 | 0% | -2% | -20% | . | . | . | . | .
O=C(c1ccccc1)N1CCN(Cc2ccccc2C(F)(F)F)CC1 | 20µM* | . | . | 35% | 3% | 2% | 3% | 13%
CC1CCC2C(=O)N3C(CCC(C)C3c3ccccc3Br)C(=O)N2C1c1ccc(C#CCN(C)C)cc1 (stereo not drawn) | 0%[12.9 µM] | . | . | . | . | . | . | .
CCN(CC)Cc1c(NC(=O)c2ccccc2)sc(C)c1C | -3% | . | . | . | . | . | . | .
O=C(NC(=S)Nc1nc2c(s1)CCCC2)c1ccccc1 | ? | -5% | 5% | . | . | . | . | .
CN1C(=O)/C(=C/C=C/c2ccco2)C(=O)NC1=S | 16µM* | . | . | 28% | -5% | -20% | 6% | 23%
[Cl-].[Cl-].[Hg+2] | . | 1% | -8% | . | . | . | . | .
O=c1oc2ccccc2c(O)c1/C=N/c1nc(-c2ccc(O)c(O)c2)cs1 | . | 2% | 4% | . | . | . | . | .
COc1ccc(NC(=O)c2ccco2)cc1NC(=O)c1cccc(C)c1OC | . | -8% | -3% | . | . | . | . | .
O=C(O)c1cc(-c2ccccn2)n[nH]1 | 6.3µM* | 0% | 5% | -9% | -4% | 10% | 6% | 12%
CCOC(=O)c1sc(NC(=O)CSc2nnnn2-c2ccc(C)cc2)c(C(=O)OCC)c1C | 6% | 1% | -29% | . | . | . | . | .
Cc1ccc2c(c1)C1CN(C)CCC1N2C(=S)NC(=O)c1ccc(Br)cc1 (stereo not drawn) | 16µM* | . | . | 8.9µM* | -8% | -12% | 6% | 7%
O=C(NC(=S)Nc1ccc2oc(=O)ccc2c1)c1cccc(Cl)c1 | 10µM* | . | . | 20µM* | 11% | -1% | 11% | 6%
O=C(Nc1cccc(Cl)c1N1CCOCC1)c1ccc([N+](=O)[O-])o1 | 0% | . | . | . | . | . | . | .
C=CCn1c(-c2ccoc2)n[nH]c1=S | 2.5µM* | 3% | -6% | ? | -4% | -1% | 4% | 0%
Cc1ccccc1N=Cc1cccc(O)c1O | 5.6µM* | -7% | 3% | 20µM* | -10% | 11µM* | 32µM* | 32µM*
CCc1ccccc1NC(=O)CCCN1C(=O)COc2ccc(C)cc21 | . | -4% | -5% | . | . | . | . | .
O=C(CSC(=S)N1CCCCC1)Nc1nc(-c2ccccc2)c(-c2ccccc2)o1 | 3% | 1% | ? | . | . | . | . | .
CCC1CCCCN1C(=O)CCS(=O)(=O)c1cc2c(cc1C)NC(=O)CO2 (stereo not drawn) | . | -3% | 3% | . | . | . | . | .
O=S(=O)(NCc1ccccn1)C(F)(F)F | 2.8µM* | . | . | 2%[10.4 µM] | 1% | 10% | 6% | 11%
Cc1nc2nc(SCC(=O)NCCc3ccc(Cl)cc3)nn2c(C)c1Cc1ccccc1 | . | -6% | ? | . | . | . | . | .
CCOC(=O)c1oc2c(O)c(O)ccc2c(=O)c1-c1nncn1-c1ccccc1 | 4.5µM* | 1% | -17% | -28% | -20% | ? | ? | -18%
SMILES | Giardia FBPA inh-1 | Cruzain Triton | Cruzain inh noDet | Giardia growth | Mammal cell tox | Giardia FBPA inh-2 | Rabbit FBPA inh | GAPDH counter
c1ccc(-c2nc(-c3ccncc3)n[nH]2)nc1 | 3.5µM* | . | . | -20%[38.3 µM] | -13% | -20% | -9% | -10%
O=C1c2ccccc2C(Nc2cccnc2)N1Cc1ccc2c(c1)OCO2 (stereo not drawn) | 6% | -1% | -2% | . | . | . | . | .
Cc1ccc(C(=O)N2CCc3cc(CNC(=O)c4ccnn4C)ccc32)cc1 | . | 0% | 7% | . | . | . | . | .
COc1ccc(-n2nnnc2SCC(=O)c2ccc(O)c(O)c2)cc1 | ? | 4% | 0% | -3%[38.3 µM] | ? | -25% | -11% | -32%
CC(C)COc1ccc(C(=O)Nc2cc3nn(-c4ccccc4)nc3cc2Cl)cc1 | . | 0% | -5% | . | . | . | . | .
c1ccc(-c2cccc(-c3ccccn3)n2)nc1 | 7.9µM* | 4% | 18% | ? | 1.3µM* | 20% | 7% | 1%
CCc1ccccc1NC(=O)Nc1cc(C(=O)NCc2ccc(OC)cc2)ccc1N1CCCC1 | . | 4% | 13% | . | . | . | . | .
CO[C@H]1COC(=O)C/C=C\[C@@H](C)COC(=O)[C@@H](OCc2ccccc2)/C=C\[C@@H]1C | 3%[12.9 µM] | . | . | . | . | . | . | .
CC1=C(C(=O)Nc2ccccc2)C(c2cccnc2)n2nc(SCc3ccccc3F)nc2N1 (stereo not drawn) | . | 1% | 8% | . | . | . | . | .
NC(=S)Nc1nc2ccccc2s1 | 5.6µM* | . | . | -6%[38.3 µM] | ? | 6% | 10% | -13%
COCCCNC(=O)c1c(NC(=O)Cc2coc3cc(C)ccc23)sc2c1CCCC2 | . | -8% | 6% | . | . | . | . | .
O=C(O)c1ccc(C(=O)O)c(C(=O)Nc2ccc3c(c2)Cc2ccccc2-3)c1 | . | 7% | -20% | . | . | . | . | .
N#CC(C#N)=C(C#N)c1ccc(Nc2ccccc2)cc1 | 22µM* | . | . | ? | -8% | -17% | -8% | -18%
